In assay [1] the target is Arylsulfatase A (Homo sapiens) (UniProt P15289). Put plainly: qHTS screen for enhancers of Arylsulfatase A (ASA1): LOPAC Validation Assay (AID 720538). Also: potency is read from the fitted curve at half-maximal effect. In a few lines:
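SV40-transformed fibroblasts from an MLD patient (ASA-I179S) were treated with compound for 48 h at 37 C. They were then lysed with 0.5 mM pNCS substrate (final) for 14 h at room temperature and stopped with NaOH; signal read by fluorescence (Ex 525/Em 598 nm), with increase denoting enhanced activity.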
A general note: In qHTS, concentration-response curves come from the screen itself.

The nature of assay [2]: qHTS for compounds that reverse cellular toxicity of Amyloid beta (A-beta) peptide in yeast: LOPAC Validation Assay (AID 720559). Also: potency is read from the fitted curve at half-maximal effect. The following applies: Potency: rescue of growth toxicity. The gist of the method:
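Yeast expressing toxic A-beta grown with pinned compounds at 30 C for 48 hr. Growth measured as absorbance at 600 nm; data normalized to DMSO and to an equimolar FeCl3/clioquinol mixture as positive control.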

The nature of assay [3]: qHTS for Activators of Parkin Expression: LOPAC Validation Assay (NLuc Reporter) (AID 720572). The gist of the method: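 NLuc signal, read 10 min after reagent and following a prior FLuc read, is normalized to DMSO (0) and positive controls (100%). Cells: neuronal Parkin-promoter coincidence reporter line; compounds tested 7-point, 24 h, 37 C, 5% CO2.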
Assay [4] is described as follows: qHTS for Activators of Parkin Expression: LOPAC Validation Assay (FLuc Reporter) (AID 720573; also: potency is read from the fitted curve at half-maximal effect). In a few lines:
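Neuronal cell line stably expressing FLuc/NLuc coincidence reporter under the Parkin promoter, 1,500 cells/well, dosed 24 h after seeding in 7-point series for 24 h at 37 C. FLuc luminescence read; normalized to DMSO and positive control (100%).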

Assay [5] concerns the target T1, Hexokinase-4 (Homo sapiens) + Glucokinase regulatory protein (Homo sapiens) (UniProt P35557+Q14397). Put plainly: qHTS assay for inhibitors of recombinant human GCK-GKRP interaction: Diaphorase-coupled assay (AID 743205). The gist of the method: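 Compounds pre-incubated 20 min with substrate, then 10 nM GST-GCK with 10 nM FLAG-GKRP added. GCK activity coupled via G6PDH and diaphorase to resorufin (5 mM glucose, 0.4 mM ATP, 0.15 mM NADP+, pH 7.6), read kinetically over 30 minutes at Ex 525/Em 590 nm.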

Assay [6] has as its target T1, Hexokinase-4 (Homo sapiens) + Glucokinase regulatory protein (Homo sapiens). Put plainly: qHTS assay for inhibitors of recombinant human GCK-GKRP interaction: HTRF assay (AID 743207).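 Also: 0% = DMSO with GCK present and -100% = DMSO wells lacking GCK.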 In a few lines:
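HTRF binding of 5 nM GST-GCK and 5 nM FLAG-GKRP with 2 uM S6P in pH 7.1 Hepes buffer (MgCl2, KCl, DTT, Tween 20, BSA). Anti-FLAG XL665 and anti-GST donor added, 60 min at room temperature; 665/615 nm read, normalized to with- and without-GCK controls.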

The nature of assay [7]: qHTS Assay for Identifying Gametocytocidal Compounds (AID 743244). Also: potency is read from the fitted curve at half-maximal effect.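 As to max response: % is scaled to controls: 0 for no effect and ±100 for the full control effect; actives lower the fluorescent signal which means gametocytes are killed.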 Particulars: P. falciparum 3D7 stage III-V gametocytes, alamarBlue, 72 h; max response: stronger effect = lower value. In a few lines: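 Late gametocytes (III–V), P. falciparum 3D7; 72 h drug, then 24 h alamarBlue; resazurin reduction read by fluorescence.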
In assay [8] the target is T1, Hexokinase-4 (Homo sapiens) + Glucokinase regulatory protein (Homo sapiens). Put plainly: qHTS assay for inhibitors of recombinant human GCK-GKRP interaction: ADP-Glo assay (AID 743206).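 Also: plate controls were DMSO plus enzyme for no effect and no enzyme for full effect.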 The gist of the method: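 Pin-transferred compounds meet a 15 nM GST-GCK/15 nM FLAG-GKRP/2 uM S6P mix (dispense concentrations). ATP is then added to 0.4 mM final with 5 mM glucose, and the reaction runs 60 min at room temperature. ADP is quantified luminescently.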

Assay [9] in a line: qHTS assay for small molecule agonists of the antioxidant response element (ARE) signaling pathway measured by Nrf2-dependant transcriptional activity - cell viability counter screen (AID 720653; active = well fitted curve in the direction sought with a large enough effect in the repeat runs; an effect the other way counts as inactive or inconclusive; also: % is scaled to controls: 0 for no effect and ±100 for the full control effect). Particulars: ARE-bla HepG2 viability, CellTiter-Glo ATP luminescence, 16 h; max response: stronger effect = lower value. The gist of the method:
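ARE-bla HepG2 cells treated with compounds for 16 h at 37C; this counter screen measures viability as intracellular ATP by CellTiter-Glo luminescence after 30 min at room temperature.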

Assay [10] is described as follows: qHTS assay for cell viability of the p53RE-bla HCT-116 cell line (AID 743292). Also: % is scaled to controls: 0 for no effect and ±100 for the full control effect; nearly all actives have a fitted effect of over 55% in size. In a few lines: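 ATP-based luminescence, 16 h compound exposure at 37 C, p53RE-bla HCT-116 cells at 4,000/well.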

Our source for the Potency, outcome and max response values is PubChem BioAssay (NCATS).

Unmarked numbers belong to inactive results. Results filed as inconclusive are left out. The source made the active and inactive calls. Unless noted, calls follow the shape of the dose curve; as a rule, active = well fitted curve in the direction sought with a large enough effect; inconclusive = small, poorly fitted or top-dose-only effect, or another doubt; inactive = no such curve, though single readings can be large; an effect the other way counts as inactive or inconclusive.

T1 sequence (P35557 whole entry, looked up): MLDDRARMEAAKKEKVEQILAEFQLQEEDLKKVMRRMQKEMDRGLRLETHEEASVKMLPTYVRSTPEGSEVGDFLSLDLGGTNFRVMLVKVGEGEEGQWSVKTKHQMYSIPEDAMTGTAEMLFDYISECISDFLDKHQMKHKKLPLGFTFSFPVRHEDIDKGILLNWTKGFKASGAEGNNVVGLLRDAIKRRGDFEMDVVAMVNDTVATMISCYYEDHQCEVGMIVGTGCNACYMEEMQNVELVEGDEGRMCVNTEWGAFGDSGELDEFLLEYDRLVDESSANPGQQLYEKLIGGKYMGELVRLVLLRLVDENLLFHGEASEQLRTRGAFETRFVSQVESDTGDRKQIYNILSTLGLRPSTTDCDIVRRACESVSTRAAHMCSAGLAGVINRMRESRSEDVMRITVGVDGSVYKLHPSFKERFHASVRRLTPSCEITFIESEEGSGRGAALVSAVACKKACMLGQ
T1 sequence (Q14397 whole entry, looked up): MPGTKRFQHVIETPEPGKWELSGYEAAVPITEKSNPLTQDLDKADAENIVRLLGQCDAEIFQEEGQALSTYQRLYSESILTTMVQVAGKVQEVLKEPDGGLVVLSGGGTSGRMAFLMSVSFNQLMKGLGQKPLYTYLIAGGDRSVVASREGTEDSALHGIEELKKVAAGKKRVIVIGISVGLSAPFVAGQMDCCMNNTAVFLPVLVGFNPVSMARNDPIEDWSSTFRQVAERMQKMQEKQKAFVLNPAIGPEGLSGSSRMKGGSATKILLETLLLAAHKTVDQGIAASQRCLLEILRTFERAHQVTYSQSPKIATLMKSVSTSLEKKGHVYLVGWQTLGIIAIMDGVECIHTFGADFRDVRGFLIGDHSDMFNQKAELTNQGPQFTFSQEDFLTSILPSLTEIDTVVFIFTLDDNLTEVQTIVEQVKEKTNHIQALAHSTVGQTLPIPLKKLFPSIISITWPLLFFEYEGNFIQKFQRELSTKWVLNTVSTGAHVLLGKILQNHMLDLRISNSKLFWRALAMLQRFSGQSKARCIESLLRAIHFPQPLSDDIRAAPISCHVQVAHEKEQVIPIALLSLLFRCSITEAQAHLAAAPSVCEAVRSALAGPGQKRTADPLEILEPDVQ
Chain of Arylsulfatase A (Homo sapiens) (P15289 whole entry, looked up): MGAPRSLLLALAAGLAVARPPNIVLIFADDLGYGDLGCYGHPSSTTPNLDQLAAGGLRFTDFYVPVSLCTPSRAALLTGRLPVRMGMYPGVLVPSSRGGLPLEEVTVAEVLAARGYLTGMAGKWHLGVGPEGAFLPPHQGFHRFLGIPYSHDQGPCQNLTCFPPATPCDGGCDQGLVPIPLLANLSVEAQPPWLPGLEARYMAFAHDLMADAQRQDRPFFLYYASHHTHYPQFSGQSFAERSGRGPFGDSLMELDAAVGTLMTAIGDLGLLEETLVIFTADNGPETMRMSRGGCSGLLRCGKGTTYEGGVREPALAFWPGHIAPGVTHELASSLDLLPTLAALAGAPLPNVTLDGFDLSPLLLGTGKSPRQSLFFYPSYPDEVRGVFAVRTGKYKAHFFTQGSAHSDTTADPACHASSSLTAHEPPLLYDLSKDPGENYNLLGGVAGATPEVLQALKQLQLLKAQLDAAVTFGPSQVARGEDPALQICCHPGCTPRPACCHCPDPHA

Consider `Cn1cc(C2=C(c3ccc(Cl)cc3Cl)C(=O)NC2=O)c2ccccc21`, for which the Potency result in assay [1], in [2], in assay [3], in assay [4] and in assay [6] was “inactive” each time. Further, the result in [5] was inactive. The max response in assay [7] is 6.65%.

As for `CCCCCC(O)c1cccc(OCc2ccc3ccccc3n2)c1` (stereo unspecified), the Potency result in assay [1], in [2], in assay [3] and in assay [4] was “inactive” throughout. Further, the result in assay [5] was inactive. Moreover, in assay [7], the max response was 5.39%.

Turning to `CC(C)NC[C@H](O)COc1cccc2[nH]ccc12`, the Potency result in assay [1], in assay [2] and in assay [3] was “inactive” throughout. Moreover, the max response in assay [7] was 4.63%.

With `Nc1nc(SCc2ccc([N+](=O)[O-])cc2)c2ncn([C@@H]3O[C@H](CO)[C@@H](O)[C@H]3O)c2n1`, the Potency result in assay [1], in assay [2], in assay [3], in assay [4] and in assay [6] was “inactive” throughout. In assay [5], the outcome was inactive. The max response in [7] was 22.6%.

For the compound `Brc1c(Br)c(Br)c2n[nH]nc2c1Br`, the Potency result in assay [1], in assay [2], in assay [3] and in [4] was “inactive” each time. The outcome in assay [5] was inactive. For the same compound, the max response in assay [7] is 10.7%.

Take `Cc1cc2c(cc1Cl)N(C(=O)Nc1ccc(Oc3cccnc3C)nc1)CC2`: the Potency entry in assay [1], in assay [3] and in assay [4] was “inactive” each time. In assay [5], the result was inactive.

`Oc1cc(O)cc(/C=C/c2ccc(O)c(O)c2)c1`: the Potency in [1] was 23.9 µM (active). For the same compound, the Potency result in assay [2], in assay [8] and in assay [6] was “inactive” each time. The result in assay [5] was inactive. For the same compound, the max response in [7] was 42.8%.

Take `O=C1NC(=O)/C(=C/c2ccc(-c3ccc(F)cc3O)o2)S1`: the Potency entry in [1], in assay [2], in [3] and in assay [6] was “inactive” each time. The outcome in assay [5] was inactive. In addition, in assay [7], the max response was -4.42%.

In the case of `O=c1[nH]c2cc(Cl)c(Cl)cc2[nH]c1=O`, the Potency entry in assay [1], in assay [2], in assay [3], in assay [8] and in [6] was “inactive” in each case. In [5], the outcome was inactive.

For the compound `COc1cc(SC)ccc1C(=O)N1CCC(Cc2ccccc2)CC1`, the Potency entry in assay [1], in [2], in assay [3] and in [4] was “inactive” in each case. For the same compound, in [5], the result was inactive. The max response in assay [7] was 12.7%.

With `Oc1ccccc1O`, the Potency result in [1], in [2], in assay [3], in assay [8], in [6] and in [10] was “inactive” throughout. Moreover, the max response in [9] is -28.6%. The result in assay [5] was inactive.

Turning to `O=C1NC(=O)/C(=C/c2ccc3nccnc3c2)S1`, the Potency entry in assay [1], in assay [2], in assay [3], in assay [8] and in assay [6] was “inactive” each time. Further, in assay [5], the result was inactive. The max response in [7] was -5.45%.

In the case of `C#C[C@]1(O)CC[C@H]2[C@@H]3CCC4=Cc5oncc5CC4(C)[C@H]3CCC21C` (stereo partly specified), the Potency entry in [1], in [2], in assay [3], in assay [4] and in assay [6] was “inactive” throughout. Moreover, in assay [5], the result was inactive. Besides, the max response in assay [7] is 25.1%.

As to `O=C(O)c1cc(=O)c2ccccc2[nH]1`, the Potency entry in assay [1], in [2], in [3] and in [6] was “inactive” in each case. For the same compound, the result in assay [5] was inactive. Moreover, in assay [7], the max response was -5.82%.

With `O=C(O)c1cc([N+](=O)[O-])ccc1NCCCc1ccccc1`, the Potency result in assay [1], in [3], in assay [4], in assay [8] and in assay [6] was “inactive” throughout. Besides, the outcome in assay [5] was inactive. The max response in assay [7] is 5.5%.

In the case of `Nc1ncnc2c1c(I)cn2[C@@H]1C[C@H](N)[C@@H](O)[C@H]1O`, the Potency result in assay [1], in assay [2], in assay [8] and in [6] was “inactive” throughout. The Potency in [4] is 20.6 µM (active). Further, the outcome in [5] was inactive. Further, in assay [7], the max response was 12.6%.

On to `C[C@@H](NC(=O)/C(C#N)=C/c1ccc(O)c(O)c1)c1ccccc1`, for which the Potency entry in assay [1], in [2], in assay [3], in [4] and in [6] was “inactive” each time. The result in assay [5] was inactive. Besides, the max response in assay [7] is 3.77%.

Consider `Nc1nc(Cl)nc2c1ncn2[C@@H]1O[C@H](COP(=O)(O)OP(=O)(O)OP(=O)(O)O)[C@@H](O)[C@H]1O`, for which the Potency entry in assay [1], in assay [3] and in assay [4] was “inactive” each time. In assay [2], the Potency is 18.4 µM (active). Also, the result in [5] was inactive. Also, the max response in [7] was 20.1%.

Take `N#C/C(=C\c1ccc(O)c(O)c1)C(=O)NCCCc1ccccc1`: the Potency entry in assay [1], in assay [2], in [3], in [4] and in assay [6] was “inactive” in each case. In addition, in assay [5], the result was inactive. In addition, the max response in assay [7] was 8.54%.

For `CC(COc1ccc(/C=C/c2ccccc2)cc1)[N+](C)(C)C` (stereo unspecified), the Potency result in assay [1], in [3], in assay [4], in assay [8] and in [6] was “inactive” in each case. For the same compound, in [5], the outcome was inactive.

Consider `CC(=O)N[C@H](C(=O)O)C(C)(C)SN=O`, for which the Potency result in assay [1], in assay [2], in assay [3], in [4] and in [6] was “inactive” in each case. Besides, the result in [5] was inactive. Moreover, the max response in [7] was 7.76%.

With `CN1CCc2ccccc2Cc2[nH]c3ccccc3c2CC1`, the Potency entry in [1], in [2], in assay [3], in assay [4] and in [6] was “inactive” throughout. Moreover, the result in [5] was inactive. Further, in assay [7], the max response is -0.861%.

`COc1ccccc1N1CCN(CCCCNS(=O)(=O)c2cccc3c(N(C)C)cccc23)CC1`: the Potency entry in assay [1], in assay [2], in assay [3], in assay [4] and in assay [6] was “inactive” each time. In addition, the result in assay [5] was inactive. Further, the max response in assay [7] is 10.4%.

Take `COc1cccc(C(=O)NCCN2CCN(c3ccc(Cl)cc3)CC2)c1`: the Potency entry in assay [1], in assay [2], in assay [3], in [4] and in assay [6] was “inactive” in each case. Moreover, in assay [5], the result was inactive. Also, the max response in assay [7] was 13.6%.

As for `O=C(/C=C/c1ccc(O)c(O)c1)OCCc1ccccc1`, the Potency result in assay [1], in [2], in assay [3], in [8] and in assay [6] was “inactive” each time. In addition, in assay [5], the result was inactive.

`CCCN(CC1CC1)c1nc(C)nc(Nc2c(Cl)cc(Cl)cc2Cl)c1Cl`: the Potency result in [1], in assay [2], in assay [3] and in assay [4] was “inactive” each time. The outcome in assay [5] was inactive. In addition, the max response in assay [7] is 18.2%.

As for `Cc1ccc(O)c(N=Nc2ccccc2)n1`, the Potency entry in assay [1], in assay [2], in assay [3] and in assay [6] was “inactive” throughout. In addition, the result in assay [5] was inactive. Besides, the Potency in assay [7] is 2.51 µM (active).

For the compound `CC12C(=O)OC(=O)C1(C)C1CCC2O1` (stereo unspecified), the Potency result in [1], in [2], in assay [3], in assay [4] and in assay [6] was “inactive” each time. Also, the outcome in [5] was inactive. Also, in assay [7], the max response was 3.18%.

For `CCNC(=O)[C@H]1O[C@@H](n2cnc3c(N)nc(NCCc4ccc(CCC(=O)O)cc4)nc32)[C@H](O)[C@@H]1O`, the Potency entry in assay [1], in assay [2], in [3], in assay [4] and in assay [6] was “inactive” each time. The result in assay [5] was inactive. In addition, the max response in [7] is -4.57%.
